RORg inh: qHTS for inhibitors of ROR gamma transcriptional activity | Nuclear receptor ROR-gamma (Mus musculus), P51450 | Drosophila S2 Gal4-RORgamma UAS-luciferase reporter, 20 h | Potency, µM (titrated, usually from 53.6 µM), most hits filed as inhibitors | 5.4% of 310,000 active | AID 2551, 2010; also: nearly all actives have a fitted effect of over 60% in size
Target sequence (P51450 whole entry, looked up, the tested form may be a part): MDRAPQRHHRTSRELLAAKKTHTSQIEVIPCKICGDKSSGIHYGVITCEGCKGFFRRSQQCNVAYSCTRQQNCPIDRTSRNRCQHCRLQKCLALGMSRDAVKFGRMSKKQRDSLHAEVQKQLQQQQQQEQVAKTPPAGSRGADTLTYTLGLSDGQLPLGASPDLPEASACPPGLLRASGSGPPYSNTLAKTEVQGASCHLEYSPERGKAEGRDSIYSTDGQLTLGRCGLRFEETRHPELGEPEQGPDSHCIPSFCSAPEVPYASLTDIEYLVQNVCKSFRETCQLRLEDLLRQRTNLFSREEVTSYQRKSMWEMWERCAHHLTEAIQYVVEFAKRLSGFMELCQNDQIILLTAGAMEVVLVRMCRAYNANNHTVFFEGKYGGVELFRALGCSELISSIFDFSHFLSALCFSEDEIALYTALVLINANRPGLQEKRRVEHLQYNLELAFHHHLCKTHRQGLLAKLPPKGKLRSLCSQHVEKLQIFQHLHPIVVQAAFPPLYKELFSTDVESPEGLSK
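Drosophila Schneider cells stably carrying a metallothionein-driven Gal4 DBD–ROR gamma fusion and a UAS-Photinus luciferase reporter were exposed to compound for 1 hr, then induced with copper sulfate (700 uM final) for 20 hr at ambient temperature before luminescence reading.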
SW480 rereplic: A quantitative high throughput screen for small molecules that induce DNA re-replication in SW480 colon adenocarcinoma cells. SW480 DNA re-replication, Hoechst DNA content imaging, 48 h. Potency, µM (titrated, usually from 46.1 µM), actives largely listed as activators. 1.8% of 340,000 active; also: nearly all actives have a fitted effect of over 55% in size
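Compounds, transferred as 23 nL by pin tool, were incubated with cells for 48 hr; DNA content per nucleus was then quantified by Hoechst staining and fluorescence plate imaging.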
ELG1 repair inh: qHTS screen for small molecules that inhibit ELG1-dependent DNA repair in human embryonic kidney (HEK293T) cells expressing luciferase-tagged ELG1; HEK293T ELG1-luciferase reporter, luminescence, 16 h; DNA damage induced by 5-fluorouridine; Potency, µM (titrated, usually from 46.1 µM), usual class: inhibitors; 2.3% of 330,000 active; AID 504467, 2011; also: nearly all actives have a fitted effect of over 55% in size
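Step one: seed 2,000 cells per well. Step two: pin-transfer compound or DMSO alongside 5-fluorouridine. Step three: incubate 16 hr, 37 °C, 5% CO2. Step four: add ONE-Glo, wait 30 min, read luminescence.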
VP16 counter: VP16 counterscreen qHTS for inhibitors of ROR gamma transcriptional activity. AID 2546, 2010. 3.5% of 310,000 active. Drosophila S2 Gal4-VP16 UAS-luciferase, luminescence, 20 h. Potency, µM (doses to about 53.6 µM), actives largely listed as inhibitors;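 also: Gal4-VP16 expression switched on by copper sulfate through the metallothionein promoter; nearly all actives have a fitted effect of over 50% in size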
MCF10A rerep: A quantitative high throughput screen for small molecules that induce DNA re-replication in MCF 10a normal breast cells | AID 624296, 2012 | 2.9% of 350,000 active | Potency, µM (titrated, usually from 46.1 µM), actives largely listed as activators | MCF 10A DNA re-replication, Hoechst nuclear intensity, 48 h; also: nearly all actives have a fitted effect of over 50% in size
Large screens that a line does not name were inactive. A selection: hits, their analogues and other compounds. The true share with any hit is near 10%. Calls follow the shape of the dose curve; as a rule, active = well fitted curve in the direction sought with a large enough effect; inconclusive = small, poorly fitted or top-dose-only effect, or another doubt; inactive = no such curve, though single readings can be large; an effect the other way counts as inactive or inconclusive.

CC(=O)Nc1ccc(NC(=O)c2cccc(-c3cc4ccccc4oc3=O)c2)cc1	RORg inh inconclusive, ELG1 repair inh inconclusive
N#Cc1ccc(-c2ccc(Cl)cc2)nc1SCC(=O)c1cccc(Cl)c1	ELG1 repair inh inconclusive
Cc1ccccc1NC(=O)NC1(C(=O)NCc2ccco2)CCCCC1	none
Cn1ncc(Cl)c1C(=O)N1CCN(C(=O)c2ccco2)CC1	none
CN(CC(=O)Nc1ccccc1Cl)CC(=O)N1CCc2ccccc21	none (no result: RORg inh, VP16 counter)
Cc1nn(-c2ccccc2)c(Cl)c1CN(C(=O)CCl)c1cccc2ccccc12	RORg inh 14.1µM, SW480 rereplic inconclusive, ELG1 repair inh inconclusive, VP16 counter inconclusive, MCF10A rerep inconclusive
Cc1cc(N/N=C/c2ccc(F)cc2)nc(-n2nc(C)cc2C)n1	RORg inh 0.079µM, SW480 rereplic inconclusive, ELG1 repair inh inconclusive, VP16 counter 0.32µM, MCF10A rerep inconclusive
COCCCN1C(=O)N(c2ccccc2)C(=O)C1CC(=O)Nc1ccc(F)cc1 (stereo unspecified)	none
COCCC(=O)N1CCC(Oc2ccc(C(=O)N3CCCCC3CCO)cc2)CC1 (stereo unspecified)	RORg inh inconclusive, ELG1 repair inh inconclusive
O=C(NCCc1ccccc1)c1ccc([N+](=O)[O-])cc1	RORg inh 7.9µM, ELG1 repair inh inconclusive, VP16 counter inconclusive
CCn1nnc2cc(C(=O)Nc3cccc(S(=O)(=O)N(C)C)c3)ccc21	none (no result: RORg inh, VP16 counter)
O=C(Cc1cccc2ccccc12)Nc1c(F)cccc1F	ELG1 repair inh inconclusive
COc1ccc2c(c1OC)C(=O)N(c1cccc(/C=C/C(=O)O)c1)C2	RORg inh inconclusive, ELG1 repair inh inconclusive, VP16 counter inconclusive
O=C(Nc1cccc(-c2cccc(F)c2)c1)C1CCN(Cc2ccc(CO)o2)CC1	SW480 rereplic 16.4µM
O=c1ccn([C@@H]2O[C@H](COS(=O)(=O)O)[C@@H](O)[C@H]2O)c(=O)[nH]1	MCF10A rerep inconclusive (no result: RORg inh, VP16 counter)
N#Cc1c(Oc2ccc3ccccc3c2)sc(C(=O)c2ccccc2)c1N	ELG1 repair inh 12µM, MCF10A rerep inconclusive
COc1cc(NC(=O)COc2ccccc2)c(OC)cc1NC(C)=O	none
O=C1CCc2cc(S(=O)(=O)NCc3ccccc3Cl)ccc2N1	none (no result: RORg inh, VP16 counter)
Cc1ccc(/C=N/NC(=O)c2cc(-c3cccnc3)nc3ccccc23)cc1	SW480 rereplic 2.6µM, MCF10A rerep 23µM
Cc1ccc(S(=O)(=O)N2CCOCC2)cc1C(=O)OCC(=O)N1CCCCC1	none (no result: RORg inh, VP16 counter)
COc1ccc(C(=O)NC(=S)NCCO)cc1Br	RORg inh 0.79µM, VP16 counter 1.1µM
Cn1c(-c2ccc[nH]c2=O)nc2cc(Cl)ccc21	none
Cc1nn(-c2ccccc2)c(C)c1C(=O)OCC(O)=C(C#N)c1nc2ccccc2[nH]1	SW480 rereplic inconclusive, MCF10A rerep 18µM (no result: RORg inh, ELG1 repair inh, VP16 counter)
O=c1[nH]c(CSc2nnc(COc3ccccc3)n2-c2ccccc2)nc2ccccc12	RORg inh 13µM, ELG1 repair inh inconclusive, VP16 counter inconclusive
COc1ccc(NC(=O)Cn2nnc(-c3ccccc3NC(=O)c3cccs3)n2)cc1	SW480 rereplic inconclusive, MCF10A rerep 15µM
COc1ccc2nc3ccccc3nc2c1N	RORg inh inconclusive, ELG1 repair inh inconclusive, VP16 counter 16µM, MCF10A rerep inconclusive
COc1ccc(NC(=O)Cn2nnc(-c3ccccc3NS(=O)(=O)c3ccc(OC)cc3)n2)cc1	ELG1 repair inh inconclusive, MCF10A rerep inconclusive
COCC(=O)Nc1ccc([N+](=O)[O-])cc1C	none
COc1cc2nc(C3CCC3)nc(N3CCN(c4ccccc4OC)CC3)c2cc1OC	SW480 rereplic inconclusive, ELG1 repair inh 12µM, MCF10A rerep inconclusive
Cc1ccc(C(=O)Nc2cccc3ccccc23)o1	SW480 rereplic 5.2µM, MCF10A rerep inconclusive (no result: RORg inh, ELG1 repair inh, VP16 counter)
COc1ccc(NC(=O)COC(=O)CCOc2ccccc2C)cc1Cl	SW480 rereplic inconclusive (no result: RORg inh, VP16 counter)
COc1ccc2c(c1)CCc1c-2nc2ccccc2c1N1CCOCC1	SW480 rereplic inconclusive, VP16 counter inconclusive, MCF10A rerep 16µM
O=C(CSC(=S)N1CCOCC1)Nc1nc(-c2ccccc2)c(-c2ccccc2)o1	RORg inh 11µM, VP16 counter inconclusive
CC1CCN(C(=O)CNC(=O)c2ccc(Br)o2)CC1	SW480 rereplic inconclusive, ELG1 repair inh inconclusive (no result: RORg inh, VP16 counter)
CCn1c(=N)n(CC(=O)C(C)(C)C)c2ccccc21	RORg inh inconclusive, SW480 rereplic inconclusive, VP16 counter 3.2µM, MCF10A rerep inconclusive
Cc1ccc(Cn2c(N/N=C/c3ccncc3)nc3c2c(=O)n(C)c(=O)n3C)cc1	VP16 counter 10µM
Cc1c(C(=O)N(C)C2CCCCC2)sc2nc3ccc(N)cc3n12	none (no result: SW480 rereplic, ELG1 repair inh, MCF10A rerep)
CN(CC(=O)Nc1ccc(SC(F)F)cc1)C1CCCCC1	SW480 rereplic inconclusive
CC(C)=NNc1nc(-c2ccccc2)c(C)s1	RORg inh 11µM
Cc1onc(-c2c(F)cccc2Cl)c1C(=O)Nc1cccc2nsnc12	SW480 rereplic 16.4µM, MCF10A rerep inconclusive
CCN(c1ccccc1)S(=O)(=O)c1ccc(Cl)c(NC(=O)CN2CCN(C)CC2)c1	ELG1 repair inh inconclusive, MCF10A rerep 16µM (no result: RORg inh, VP16 counter)
COc1ccc(-c2nn(-c3ccccc3)cc2/C=N/NC(=O)c2cccc(S(=O)(=O)Nc3ccccc3Cl)c2)cc1	RORg inh 1.8µM, ELG1 repair inh inconclusive, VP16 counter 1.8µM
Cc1cc(S(=O)(=O)c2ccc([N+](=O)[O-])cn2)ccc1Br	MCF10A rerep inconclusive (no result: RORg inh, ELG1 repair inh, VP16 counter)
O=C(c1ccco1)N1CCN(C(=O)C2CC(c3ccccc3F)=NO2)CC1 (stereo unspecified)	none
CCOC(=O)c1c2c3c(c(Cl)ccc3[nH]c1=O)C(=O)c1ccccc1-2	MCF10A rerep inconclusive
Cc1ccc(NC(=S)NCc2ccc(F)cc2)c(C)c1	RORg inh 5.62µM, SW480 rereplic inconclusive, VP16 counter 5.62µM
CCOc1ccc2nc(N3CCCC(C(=O)NCCCN4CC(C)CC(C)C4)C3)sc2c1 (stereo unspecified)	SW480 rereplic inconclusive, ELG1 repair inh inconclusive
COc1ccc(C(=O)C(O)C(c2ccc(C)cc2)N2CCOCC2)cc1OC (stereo unspecified)	none
O=C(CN1CCN(Cc2ccccc2F)CC1)Nc1ccccc1Cl	ELG1 repair inh 10µM
O=C(NC(=S)Nc1ccc(Br)cn1)c1cccs1	RORg inh 2.2µM, ELG1 repair inh inconclusive, VP16 counter 8.9µM
CCn1cc(C(=O)NC(=S)Nc2ccccc2Br)cn1	RORg inh 7.1µM, VP16 counter 10µM

Bioassay records: PubChem, National Center for Advancing Translational Sciences (NCATS)
